# Results taken from the supplement of paper PMC3334620.
# Over roughly 33,000 sequences, “E-score (-0.5 to 0.5)” has its median near -8e-05; the highest 2% begin near 0.23. What follows is part of a selection rich in the highest values, with near analogues and random picks from the rest.
# Molecular target: T1, Nrg2 (UniProt P38082)
# T1 sequence: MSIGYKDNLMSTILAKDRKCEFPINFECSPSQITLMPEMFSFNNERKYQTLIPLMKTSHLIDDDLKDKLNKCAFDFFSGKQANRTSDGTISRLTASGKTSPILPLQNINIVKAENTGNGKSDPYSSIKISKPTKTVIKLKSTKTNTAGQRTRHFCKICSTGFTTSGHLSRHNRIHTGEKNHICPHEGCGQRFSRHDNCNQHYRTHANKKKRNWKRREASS
# Experiment: PBM E-score (8-mer binding enrichment) (E-score (-0.5 to 0.5)); higher = stronger / more preferred TF binding
# Conditions: protein concentration: 100 nM; construct: GST-full length
# Method in brief: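 Universal all-10-mer Agilent arrays, fresh or stripped once, were converted to double-stranded form by primer extension. GST-tagged yeast transcription factors from PURExpress in vitro transcription/translation, full-length or DNA-binding domain only, were applied at about 100-200 nM and detected with fluorescent anti-GST. After masliner normalisation, the Universal PBM Analysis Suite scored each ungapped eight-base word together with its reverse complement by E-score.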
row,Sequence,PBM E-score
1,CGCATTCA,0.0356
2,CAAATCTA,0.101
3,CTCACGCC,0.0298
4,AGGAAAAC,0.151
5,AACAAGTA,-0.0255
6,AGTGACTA,-0.133
7,ACCAAGGA,-0.0125
8,AAGTGATT,0.0989
9,CGAGTTCC,0.0649
10,AAAACGCC,0.0808
11,AGTCTGAG,-0.319
12,AGATACAC,0.244
13,ACACAGGG,0.238
14,TACTTCGA,0.23
15,AGAGTTAG,-0.0429
16,ACAGCTGA,0.0892
17,AATGCAAC,0.127
18,AATCGGAG,0.105
19,AAGCGGAA,-0.0181
20,CTGCTTTA,0.23
21,ACATAGAA,0.157
22,CAACAAGG,0.186
23,ACAAAAAC,0.0302
24,AGTATAAT,0.257
25,TCGTTGAA,-0.0977

row,Sequence,PBM E-score
1,ACCCTGTG,0.289
2,AGTAAGGG,0.233
3,CAGATGAA,0.026
4,TGAGTTAA,0.0318
5,AATCTAAC,0.0101
6,GCAATAAC,0.0808
7,AACTGCAT,0.232
8,ACTCATTC,0.117
9,CATGGTCG,-0.0584
10,CGCCCGCC,0.085
11,ACCTCGAT,0.147
12,AAATATTG,0.204
13,AATTCAGG,0.336
14,CAATTCGC,0.277
15,CTATTCGC,0.0444
16,ATTGTTAA,0.0152
17,AAAGTCTA,-0.0546
18,AATAATAG,0.0626
19,GAGTATCA,0.00367
20,ACCACAAT,-0.0522
21,AGACCGTA,-0.242
22,GTCGCGAA,0.125
23,ACCCTGAT,0.249
24,CTTCAGCC,-0.229
25,CGAATGAG,0.0496

row,Sequence,PBM E-score
1,TAGAGCTA,-0.161
2,GAAAAATC,0.099
3,ATACAAAC,0.258
4,CCTTGGAC,-0.165
5,AAAATGGG,-0.0403
6,GCTGATAC,-0.0795
7,ATAATCAG,0.0745
8,GTAGGCGA,0.0848
9,GCAATAAA,0.269
10,ATATGATG,0.0173
11,GTTAACAA,0.254
12,TCTGCAAA,-0.0511
13,ACAAGAGC,0.0831
14,ATCATTTC,0.242
15,CATATAAA,0.00613
16,ACTCTAGA,-0.0152
17,CAGCAACA,0.159
18,AACCTTAA,0.293
19,TAAAGCCA,0.0522
20,CGCATATA,0.0344
21,ATAAACCC,0.307
22,AGCCCTAG,-0.16
23,CTGCACGA,0.0401
24,GCAATACA,0.298
25,AGATTCCG,0.101

row,Sequence,PBM E-score
1,AACCTTAG,-0.109
2,ACTCAGGC,0.00622
3,AAAGTTCG,0.127
4,CACTACTG,0.077
5,CAACAGGA,-0.152
6,ACGAAGAC,-0.135
7,ATACAAAT,0.173
8,ACATAATA,0.295
9,AGCAACTC,-0.0833
10,ATCCCTCA,-0.0503
11,AGTGCAAA,0.258
12,AGCTACAC,0.0938
13,AGCTATCC,-0.208
14,GAACCCCA,0.26
15,CGAGCTTA,-0.0737
16,ACCGTTCA,-0.164
17,CGCCGTGC,0.0708
18,ACTCATGA,0.143
19,AAATGCTA,0.0225
20,AGTCTCGG,-0.0965
21,CACTAATA,0.133
22,TCGCACGA,-0.00406
23,AGCATATC,0.0744
24,AATACAAT,0.106
25,AGCAGTGC,-0.287

row,Sequence,PBM E-score
1,ATTTCGAG,0.14
2,GGTCTAGA,-0.109
3,AAATCGCA,0.158
4,GACCCTCA,-0.116
5,AATTCTCC,0.118
6,GCAGGGCC,0.101
7,AGGGACGG,-0.0133
8,GTCCCGTA,-0.111
9,AGGGTCAT,0.132
10,AATTTATC,0.312
11,CACCTCTC,-0.0403
12,GGCCTAAC,0.0899
13,GACAAAAA,0.0692
14,ATCAACCC,0.297
15,AACACTAG,0.152
16,AAGCCACC,-0.198
17,CAATTTCC,0.108
18,AGGGACTA,0.242
19,CGTGAAGA,-0.0995
20,CGCTACTC,-0.0612
21,TCCATCGA,-0.021
22,CTTGGAAA,0.0285
23,CGAATACA,0.0068
24,AGGGGATC,0.0237
25,ATCGCGAT,0.271

row,Sequence,PBM E-score
1,AGGGTCAA,0.236
2,AGATACTA,0.0761
3,ATAGTAAA,0.203
4,CGTGGGGA,0.121
5,ATTAATGC,0.0582
6,GGTTCAGA,0.0397
7,ATTAATTG,0.142
8,AGGGACCA,0.35
9,GACAATAA,0.218
10,AACCGCGG,0.182
11,GGGCGCCC,0.282
12,CTTTTAAA,-0.168
13,ACTAATCT,0.00502
14,GATACATA,0.246
15,ACTTGGAG,-0.108
16,AAATATAT,0.257
17,AGGACAGA,0.0623
18,CCAGGGAA,0.0205
19,CAAAGCAA,0.265
20,ATTGGCCA,0.171
21,AGCAAGAA,0.0497
22,GGGCGTAC,0.0663
23,GGCGTCGA,0.148
24,CAATATTA,0.154
25,ACACAGGC,0.0691

row,Sequence,PBM E-score
1,ATCCCCAC,0.247
2,CATCTTAC,-0.00815
3,TACCACAA,0.0795
4,ATATAAAA,0.0793
5,CCTTAGAA,-0.0241
6,GCATATCA,0.256
7,AGGGACAC,0.204
8,CGTACTTA,0.115
9,CAGGGAAC,0.0728
10,ATACATAC,0.0623
11,ACAGACAG,0.255
12,TGACGGAA,-0.00402
13,CCTCGCGA,0.179
14,ACAACCAT,0.24
15,CAAGAACC,0.172
16,CACAGGGA,0.139
17,AAGGGACC,0.424
18,CGCAAAGA,0.111
19,CTAAATCA,0.0351
20,AGCCGAAG,-0.104
21,GCCGTACC,-0.0541
22,TTAAATAA,0.186
23,ATATTAAA,0.29
24,GACAGACA,0.248
